Measurements taken from PubChem BioAssay (Tox21).
Inconclusive results are not listed. Entries that show only a call come without a potency. Calls of active or inactive are those of the source. Unless noted, the call rests on the fitted dose curve; in most records, active means well fitted curve in the direction sought with a large enough effect in the repeat runs; inconclusive means weak or mixed curves; inactive means no such curve, though single readings can be large; an effect the other way counts as inactive or inconclusive.

Legend:
[1] = qHTS assay to identify small molecule agonists of the androgen receptor (AR) signaling pathway in the presence of an antagonist - cell viability counter screen (AID 1259379); further: nearly all actives have a fitted effect of over 25% in size; further: potency means the concentration at half of the fitted maximal effect
In short: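 Cytotoxicity counter-screen run in the same wells as the nilutamide-challenged (3.0 µM final) AR agonist assay in MDA-kb2 cells. Compounds tested at 15 concentrations for 16 h, 37 °C without CO2; CellTiter-Fluor fluorescence read.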

[2] = qHTS assay to identify small molecule agonists of the estrogen receptor beta (ER-beta) signaling pathway - cell viability counter screen (AID 1259380); further: nearly all actives have a fitted effect of over 30% in size; further: potency means the concentration at half of the fitted maximal effect
In short: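 Cell viability counter screen: CellTiter-Glo luminescence (30 min, room temperature) measured in the same wells as the beta-lactamase readout, after 16 hr compound exposure at 37C of ER-beta-bla HEK293T cells in 2% charcoal-stripped FBS medium.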

[3] = biological target: Androgen receptor (Homo sapiens) (UniProt P10275); assay: qHTS assay to identify small molecule agonists of the androgen receptor (AR) signaling pathway in the presence of an antagonist (AID 1259381; calls by dose curve; further: nearly all actives have a fitted effect of over 15% in size)
Androgen receptor (Homo sapiens), sequence (P10275 whole entry, looked up): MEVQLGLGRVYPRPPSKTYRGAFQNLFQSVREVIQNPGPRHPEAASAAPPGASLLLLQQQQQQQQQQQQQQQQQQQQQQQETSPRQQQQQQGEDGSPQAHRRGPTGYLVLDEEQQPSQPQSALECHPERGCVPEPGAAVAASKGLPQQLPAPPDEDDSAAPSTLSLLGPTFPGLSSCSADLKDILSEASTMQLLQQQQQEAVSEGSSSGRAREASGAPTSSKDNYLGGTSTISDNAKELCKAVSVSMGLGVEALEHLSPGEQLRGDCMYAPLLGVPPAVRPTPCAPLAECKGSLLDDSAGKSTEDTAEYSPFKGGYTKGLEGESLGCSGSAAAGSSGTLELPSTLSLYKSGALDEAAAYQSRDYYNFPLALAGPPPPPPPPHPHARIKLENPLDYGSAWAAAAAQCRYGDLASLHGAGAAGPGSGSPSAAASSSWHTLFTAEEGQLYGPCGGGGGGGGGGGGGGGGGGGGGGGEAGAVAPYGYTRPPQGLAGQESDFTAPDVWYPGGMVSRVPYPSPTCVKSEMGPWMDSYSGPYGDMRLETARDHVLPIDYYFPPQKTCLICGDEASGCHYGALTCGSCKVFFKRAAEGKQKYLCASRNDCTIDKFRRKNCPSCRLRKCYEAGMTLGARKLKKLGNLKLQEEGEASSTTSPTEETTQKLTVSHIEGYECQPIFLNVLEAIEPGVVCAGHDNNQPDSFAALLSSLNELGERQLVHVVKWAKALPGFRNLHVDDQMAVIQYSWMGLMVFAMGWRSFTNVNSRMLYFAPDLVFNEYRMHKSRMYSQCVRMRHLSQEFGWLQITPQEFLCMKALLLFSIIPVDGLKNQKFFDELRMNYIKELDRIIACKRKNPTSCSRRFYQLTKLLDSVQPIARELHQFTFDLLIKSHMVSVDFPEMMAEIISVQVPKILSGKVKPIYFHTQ
In short: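 Agonist-mode confirmation run against 3.0 uM final nilutamide: compounds titrated at 15 concentrations onto MDA-kb2 MMTV-luciferase reporter cells. Luminescence measured with ONE-Glo following 16 hr incubation, 37C, 0% CO2.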

[4] = biological target: Estrogen receptor (Homo sapiens) (UniProt P03372); assay: qHTS assay to identify small molecule agonists of the estrogen receptor alpha (ER-alpha) signaling pathway in the presence of an antagonist (AID 1259383; calls by dose curve; further: top concentration of the series differs between compounds; nearly all actives have a fitted effect of over 15% in size)
Estrogen receptor (Homo sapiens), sequence (P03372 whole entry, looked up): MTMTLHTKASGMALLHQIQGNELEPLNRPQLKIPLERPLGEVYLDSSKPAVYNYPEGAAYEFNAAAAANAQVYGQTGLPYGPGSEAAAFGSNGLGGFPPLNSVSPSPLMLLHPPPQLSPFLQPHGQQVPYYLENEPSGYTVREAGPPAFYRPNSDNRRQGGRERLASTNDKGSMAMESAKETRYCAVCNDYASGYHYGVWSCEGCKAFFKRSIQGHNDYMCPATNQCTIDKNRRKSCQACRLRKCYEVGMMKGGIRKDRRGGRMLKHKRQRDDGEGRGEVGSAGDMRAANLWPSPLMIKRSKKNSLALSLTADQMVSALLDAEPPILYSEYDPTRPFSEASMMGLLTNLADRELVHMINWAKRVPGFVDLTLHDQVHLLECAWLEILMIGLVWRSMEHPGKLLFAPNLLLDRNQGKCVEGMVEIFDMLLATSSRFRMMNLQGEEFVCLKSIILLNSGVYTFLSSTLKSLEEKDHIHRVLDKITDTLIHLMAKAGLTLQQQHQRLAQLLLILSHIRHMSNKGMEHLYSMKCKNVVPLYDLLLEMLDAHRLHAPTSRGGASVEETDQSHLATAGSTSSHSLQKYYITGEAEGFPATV
In short: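 Agonist-mode confirmation run in the presence of 10.0nM (final) ICI-182,780 antagonist. The reporter was ERE-driven luciferase in VM7Luc4E2 cells, grown in charcoal-stripped serum. Cells were exposed to 15-concentration compound series for 22hr, then ONE-Glo luminescence was read.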

[5] = qHTS assay to identify small molecule agonists or antagonists of the thyroid stimulating hormone receptor (TSHR) signaling pathway - wild type cell line counter screen (AID 1259384; calls by dose curve)
In short: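 Wild-type HEK293 cells were plated 18 h at 37 C/5% CO2, pin-dosed with compound plus Ro20-1724 medium, held 30 min at room temperature, then given cAMP-d2 and anti-cAMP-cryptate; fluorescence was read after 1 h. Fifteen concentrations, triplicate.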

[6] = biological target: Thyrotropin receptor (Homo sapiens) (UniProt P16473); assay: qHTS assay to identify small molecule antagonists of the thyroid stimulating hormone receptor (TSHR) signaling pathway (AID 1259385; calls by dose curve; further: nearly all actives have a fitted effect of over 20% in size)
Thyrotropin receptor (Homo sapiens), sequence (P16473 whole entry, looked up): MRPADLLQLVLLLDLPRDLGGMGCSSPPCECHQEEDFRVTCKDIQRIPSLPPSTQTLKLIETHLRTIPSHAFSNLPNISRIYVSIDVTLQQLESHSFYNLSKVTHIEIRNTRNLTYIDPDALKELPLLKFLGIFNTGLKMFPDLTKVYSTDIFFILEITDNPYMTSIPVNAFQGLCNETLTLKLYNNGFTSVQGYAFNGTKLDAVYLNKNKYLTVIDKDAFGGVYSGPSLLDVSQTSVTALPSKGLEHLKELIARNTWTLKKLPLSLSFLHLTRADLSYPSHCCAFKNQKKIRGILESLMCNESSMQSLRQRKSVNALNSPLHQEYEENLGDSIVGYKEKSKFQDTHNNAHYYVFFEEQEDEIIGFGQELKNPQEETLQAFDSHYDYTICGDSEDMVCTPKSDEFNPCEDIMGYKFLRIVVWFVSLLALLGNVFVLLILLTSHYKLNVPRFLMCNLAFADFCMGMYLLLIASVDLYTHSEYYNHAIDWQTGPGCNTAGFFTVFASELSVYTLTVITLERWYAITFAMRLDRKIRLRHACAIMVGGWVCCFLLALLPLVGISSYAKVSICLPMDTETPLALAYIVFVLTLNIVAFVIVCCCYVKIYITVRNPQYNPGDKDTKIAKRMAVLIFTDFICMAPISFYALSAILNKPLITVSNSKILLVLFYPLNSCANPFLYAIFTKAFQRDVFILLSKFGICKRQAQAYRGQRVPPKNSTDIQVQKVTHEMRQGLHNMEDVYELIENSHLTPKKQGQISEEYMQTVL
In short: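 TSHR-HEK293 cells were plated and held 18 h at 37C/5% CO2, then given compound plus Ro20-1724 and stimulated with TSH at 1.5 ng/mL final. After 30 min at room temperature, cAMP was detected with cAMP-d2/anti-cAMP-cryptate (1 h) by fluorescence.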

[7] = qHTS assay to identify small molecule agonists of the estrogen receptor alpha (ER-alpha) signaling pathway in the presence of an antagonist - cell viability counter screen (AID 1259386); further: nearly all actives have a fitted effect of over 30% in size; further: potency means the concentration at half of the fitted maximal effect
In short: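 Compounds tested at 15 concentrations for 22 h at 37C alongside 10.0nM (final) ICI-182,780 antagonist, in VM7Luc4E2 cells grown in phenol red-free, charcoal-stripped medium. Viability read by CellTiter-Fluor fluorescence after 1 h reagent incubation.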

[8] = biological target: Progesterone receptor (Homo sapiens) (UniProt P06401); assay: qHTS assay to identify small molecule agonists of the progesterone receptor (PR) signaling pathway (AID 1346784; calls by dose curve; further: nearly all actives have a fitted effect of over 30% in size)
Progesterone receptor (Homo sapiens), sequence (P06401 whole entry, looked up): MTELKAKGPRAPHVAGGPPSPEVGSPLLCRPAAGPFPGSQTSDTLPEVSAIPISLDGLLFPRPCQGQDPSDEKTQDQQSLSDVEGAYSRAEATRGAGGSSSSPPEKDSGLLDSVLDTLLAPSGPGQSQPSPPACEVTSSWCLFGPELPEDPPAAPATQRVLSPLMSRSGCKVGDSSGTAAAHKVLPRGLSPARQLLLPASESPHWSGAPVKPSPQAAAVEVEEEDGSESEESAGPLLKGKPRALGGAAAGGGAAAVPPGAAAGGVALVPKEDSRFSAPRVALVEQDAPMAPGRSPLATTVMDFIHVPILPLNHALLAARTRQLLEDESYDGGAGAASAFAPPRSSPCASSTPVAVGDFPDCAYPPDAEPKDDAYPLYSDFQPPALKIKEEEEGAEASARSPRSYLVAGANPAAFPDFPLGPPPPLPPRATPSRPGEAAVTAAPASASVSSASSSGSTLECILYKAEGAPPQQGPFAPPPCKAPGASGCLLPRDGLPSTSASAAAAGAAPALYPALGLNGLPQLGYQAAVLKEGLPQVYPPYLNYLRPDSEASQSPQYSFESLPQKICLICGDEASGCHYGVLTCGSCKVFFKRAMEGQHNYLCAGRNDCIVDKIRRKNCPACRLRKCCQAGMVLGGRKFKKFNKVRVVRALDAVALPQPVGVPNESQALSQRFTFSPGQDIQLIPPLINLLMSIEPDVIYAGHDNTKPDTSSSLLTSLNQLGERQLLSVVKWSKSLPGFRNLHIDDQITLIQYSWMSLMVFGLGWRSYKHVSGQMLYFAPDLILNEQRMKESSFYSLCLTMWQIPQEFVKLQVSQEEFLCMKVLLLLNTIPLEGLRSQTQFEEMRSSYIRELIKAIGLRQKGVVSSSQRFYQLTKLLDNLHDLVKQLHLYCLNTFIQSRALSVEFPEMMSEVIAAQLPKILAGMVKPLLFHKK
In short: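 PR-UAS-bla HEK 293T cells (beta-lactamase reporter under UAS) in 2% charcoal-stripped FBS, dosed with 23 nL compound after 6 hr, incubated 16hr at 37C. LiveBLAzer B/G FRET substrate added, fluorescence read after 2 hours.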

[9] = qHTS assay to identify small molecule antagonists of the progesterone receptor (PR) signaling pathway - cell viability counter screen (AID 1346798); further: nearly all actives have a fitted effect of over 50% in size; further: potency means the concentration at half of the fitted maximal effect
In short: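 PR-UAS-bla HEK293T cells, 3,000/well in 2% charcoal-stripped FBS medium, dosed with compounds plus R5020 agonist and incubated 16 h at 37C. Viability then measured in the same wells by CellTiter-Glo luminescence after 30 min at RT.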

[10] = qHTS assay to identify small molecule antagonists of the TGF-beta/Smad signaling pathway - cell viability counter screen (AID 1346824); further: nearly all actives have a fitted effect of over 50% in size
In short: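 SBE-bla HEK 293T cells were plated overnight at 37 C, then given compounds in DMSO plus TGF-beta1 (added as 0.25 ng/mL solution) for 5 hr. After the bla read, CellTiter-Glo was added to the same wells and luminescence read after 30 min at room temperature.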

[11] = qHTS assay to identify small molecule agonists of the TGF-beta/Smad signaling pathway - cell viability counter screen (AID 1346829); further: top concentration of the series differs between compounds; nearly all actives have a fitted effect of over 45% in size
In short: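 Same-well cytotoxicity: CellTiter-Glo added after the 2 hr room-temperature beta-lactamase substrate step, luminescence measured 30 min later; cells had 5 hr of compound at 37 C.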

[12] = biological target: Thyrotropin-releasing hormone receptor (Homo sapiens) (UniProt P34981); assay: qHTS assay to identify small molecule antagonists of the thyrotropin-releasing hormone receptor (TRHR) signaling pathway (AID 1346877; active means well fitted inhibition curve with a large enough effect in the repeat runs, not every such curve was filed as active; further: series mostly up to about 51 µM)
Thyrotropin-releasing hormone receptor (Homo sapiens), sequence (P34981 whole entry, looked up): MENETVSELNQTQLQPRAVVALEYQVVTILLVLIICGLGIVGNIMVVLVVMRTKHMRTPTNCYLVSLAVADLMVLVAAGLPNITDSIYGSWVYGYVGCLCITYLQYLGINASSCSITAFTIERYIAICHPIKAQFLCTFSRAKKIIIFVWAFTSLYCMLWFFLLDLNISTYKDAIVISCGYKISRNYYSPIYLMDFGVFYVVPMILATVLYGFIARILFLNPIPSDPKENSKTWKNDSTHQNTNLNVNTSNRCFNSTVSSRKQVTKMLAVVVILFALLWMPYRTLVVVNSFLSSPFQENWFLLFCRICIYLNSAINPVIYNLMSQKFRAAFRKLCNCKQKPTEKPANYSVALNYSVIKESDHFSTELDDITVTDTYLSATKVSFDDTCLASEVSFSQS
In short: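 Antagonist mode: after a 5 min room-temperature compound exposure, cells were stimulated with 1 nM (final) TRH. Dye-loaded TRHR-HEK293 cells were used, and calcium-dependent fluorescence was followed for 3 min, with 15-point titrations run in triplicate.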

[13] = biological target: Thyrotropin-releasing hormone receptor (Homo sapiens) (UniProt P34981); assay: qHTS assay to identify small molecule agonists of the thyrotropin-releasing hormone receptor (TRHR) signaling pathway (AID 1346891; calls by dose curve; further: potency means the concentration at half of the fitted maximal effect; on activation: series mostly up to about 58 µM)
In short: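 HEK293 cells expressing TRHR plated 18 h at 37 C/5% CO2, calcium dye-loaded 2 h at 37 C, then compound added (agonist mode); kinetic calcium fluorescence read 3 min at 1 s intervals; 15 concentrations in triplicate.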

[14] = biological target: Estrogen receptor beta (Homo sapiens) (UniProt Q92731); assay: qHTS assay to identify small molecule agonists of the estrogen receptor beta (ER-beta) signaling pathway (AID 1259377; active means well fitted activation curve with a large enough effect in the signal ratio in the repeat runs, not every such curve was filed as active; the % refers to the signal ratio)
Estrogen receptor beta (Homo sapiens), sequence (Q92731 whole entry, looked up): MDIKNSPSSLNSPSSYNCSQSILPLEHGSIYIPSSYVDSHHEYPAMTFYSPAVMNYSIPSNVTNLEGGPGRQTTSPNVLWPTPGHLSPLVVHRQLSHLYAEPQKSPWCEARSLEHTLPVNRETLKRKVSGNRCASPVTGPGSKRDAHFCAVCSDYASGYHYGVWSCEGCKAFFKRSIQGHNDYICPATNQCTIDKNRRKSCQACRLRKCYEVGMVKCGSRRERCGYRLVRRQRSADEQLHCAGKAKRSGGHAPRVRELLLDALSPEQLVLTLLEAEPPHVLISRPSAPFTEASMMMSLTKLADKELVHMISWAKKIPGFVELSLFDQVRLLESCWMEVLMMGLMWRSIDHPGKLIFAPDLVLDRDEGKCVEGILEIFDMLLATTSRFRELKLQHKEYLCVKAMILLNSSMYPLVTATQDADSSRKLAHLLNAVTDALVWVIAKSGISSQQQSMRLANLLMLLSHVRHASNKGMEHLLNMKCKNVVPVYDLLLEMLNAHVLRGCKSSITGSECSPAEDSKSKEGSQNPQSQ
In short: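 ER-beta-UAS-bla HEK293T cells in medium with 2% charcoal-stripped FBS were exposed to compounds for 16 h at 37C. Beta-lactamase reporter activity was read as fluorescence after 2 h with LiveBLAzer B/G FRET substrate at room temperature.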

[15] = biological target: Progesterone receptor (Homo sapiens) (UniProt P06401); assay: qHTS assay to identify small molecule antagonists of the progesterone receptor (PR) signaling pathway (AID 1346795; active means well fitted inhibition curve with a large enough effect in the signal ratio in the repeat runs, not every such curve was filed as active; the % refers to the signal ratio; further: potency means the concentration at half of the fitted maximal effect)
In short: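 PR-UAS-bla HEK293T cells with beta-lactamase reporter under UAS control, in 2% charcoal-stripped FBS, treated with compounds plus 1 nM promegestone (R5020, final) for 16 hr at 37C. Read-out: FRET beta-lactamase substrate fluorescence after 2 hr at room temperature.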

[16] = qHTS assay to identify small molecule agonists of the TGF-beta/Smad signaling pathway (AID 1346859; active means well fitted activation curve with a large enough effect in the signal ratio in the repeat runs, not every such curve was filed as active; the % refers to the signal ratio; further: series mostly up to about 77 µM)
In short: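 SBE-bla HEK293T cells plated overnight, then compound exposure for 5 h at 37 C. Beta-lactamase reporter read with LiveBLAzer B/G FRET substrate after 2 h at room temperature, fluorescence at 405 nm excitation, 460/530 nm emission.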

[17] = biological target: Estrogen receptor beta (Homo sapiens) (UniProt Q92731); assay: qHTS assay to identify small molecule antagonists of the estrogen receptor beta (ER-beta) signaling pathway (AID 1259378; active means well fitted inhibition curve with a large enough effect in the signal ratio in the repeat runs, not every such curve was filed as active; the % refers to the signal ratio)
In short: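 ER-beta-UAS-bla HEK293T (GripTite) cells in 2% charcoal-stripped FBS medium were preincubated 6 hr at 37C, dosed with compound, then stimulated with 1 nM E2 (final) for 16 hr; beta-lactamase reporter read by B/G FRET fluorescence after 2 hr substrate loading.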

[18] = qHTS assay to identify small molecule antagonists of the estrogen receptor beta (ER-beta) signaling pathway - cell viability counter screen (AID 1259382); further: nearly all actives have a fitted effect of over 55% in size; further: potency means the concentration at half of the fitted maximal effect
In short: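 Cytotoxicity was measured in the same wells by CellTiter-Glo luminescence after 30 min at room temperature. Cells were ER-beta-bla HEK293T in charcoal-stripped serum, given compound together with 1 nM E2 and incubated 16 h at 37C.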

[19] = qHTS assay to identify small molecule agonists of the progesterone receptor (PR) signaling pathway - cell viability counter screen (AID 1346799; calls by dose curve; further: nearly all actives have a fitted effect of over 45% in size)
In short: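 Counter screen in the PR-UAS-bla HEK293T wells (2% charcoal-stripped FBS, 16 h compound exposure at 37 C) after the bla read. CellTiter-Glo added, 30 min at room temperature, luminescence read as cell viability.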

SMILES	Potency [1]	Potency [2]	Potency [3]	Potency [4]	outcome [5]	Potency [6]	Potency [7]	Potency [8]	Potency [9]	Potency [10]	Potency [11]	Potency [12]	Potency [13]	Potency [14]	Potency [15]	outcome [16]	Potency [17]	Potency [18]	Potency [19]
COC(=O)C(C)N(C(=O)Cc1ccccc1)c1c(C)cccc1C (centres undefined)	inactive	61.1 µM (active)	inactive	inactive	inactive	inactive	inactive	inactive	inactive	inactive	inactive	inactive	inactive	–	–	–	–	–	–
CN1C[C@H](CNC(=O)OCc2ccccc2)C[C@@H]2c3cccc4c3c(cn4C)C[C@H]21	inactive	–	–	inactive	–	–	inactive	inactive	–	inactive	inactive	inactive	inactive	inactive	inactive	inactive	–	–	–
O=C1C(Cl)C(CCl)CN1c1cccc(C(F)(F)F)c1 (centres undefined)	inactive	–	inactive	–	–	inactive	inactive	inactive	0.864 µM (active)	inactive	inactive	inactive	inactive	inactive	30.6 µM (active)	inactive	inactive	inactive	inactive
CN1C(=O)C(O)N=C(c2ccccc2)c2cc(Cl)ccc21 (centres undefined)	inactive	inactive	–	inactive	–	–	inactive	–	inactive	inactive	inactive	–	–	inactive	inactive	inactive	–	inactive	–
Clc1ccc(C(OCCN2CCCCC2)c2ccccc2)cc1 (centres undefined)	–	18.8 µM (active)	–	inactive	inactive	inactive	inactive	inactive	inactive	inactive	inactive	inactive	inactive	inactive	–	–	inactive	inactive	inactive
O=C(Nc1ccccc1)Nc1cnns1	inactive	–	–	inactive	inactive	inactive	inactive	–	–	inactive	inactive	inactive	inactive	inactive	–	inactive	–	inactive	–
Nc1ccc(N=Nc2ccc(-c3ccc(N=Nc4c(S(=O)(=O)O)cc5cc(S(=O)(=O)O)c(N=Nc6ccccc6)c(O)c5c4N)cc3)cc2)c(N)c1	17.6 µM (active)	–	–	inactive	–	–	15.7 µM (active)	inactive	inactive	inactive	inactive	–	–	inactive	inactive	inactive	–	–	inactive
CC(O)(CS(=O)(=O)c1ccc(F)cc1)C(=O)Nc1ccc(C#N)c(C(F)(F)F)c1 (centres undefined)	inactive	31.8 µM (active)	–	inactive	–	–	inactive	inactive	inactive	inactive	inactive	–	inactive	inactive	–	inactive	–	28.3 µM (active)	inactive
O=C1NCN(c2ccccc2)C12CCN(CCCOc1ccc(F)cc1)CC2	–	–	–	inactive	–	–	–	inactive	inactive	inactive	inactive	–	6.01 µM (active)	–	–	inactive	–	–	inactive
O=C(O)C(F)(F)C(F)(F)C(F)(F)C(F)(F)C(F)(F)C(F)(F)C(F)(F)C(F)(F)C(F)(F)F	inactive	10.9 µM (active)	–	inactive	inactive	inactive	inactive	inactive	inactive	inactive	inactive	–	–	–	inactive	inactive	–	inactive	inactive
